The values below come from PubChem BioAssay AID493036 (Sanford-Burnham Center for Chemical Genomics, 2011).

In all, about 330,000 compounds went through this assay and about 560 (0.17%) were called active.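 Rule for the calls: active = activation at or above 40% of the spot to cytoplasm intensity ratio, with at least 20 cells analyzed; inconclusive = wells under 20 cells, flagged as cytotoxic or low count; inactive = the rest.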 Many of the other results were omitted from the sample, so actives are more common in it than they were.

The nature of experiment [1]: agonists of human NTR1, primary screen, imaging, U2OS cells, beta-arrestin-GFP, high content (AID 493036).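 For activation: 0% = DMSO without peptide and 100% = 100 nM NTR1 peptide.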 Particulars: NTR1-U2OS beta-arrestin-GFP spot imaging, agonist mode; measured here: cell count, cytotoxicity flag; at 20 µM.
The target of experiment [2] is Neurotensin receptor type 1 (Homo sapiens) (UniProt P30989). Described as above. Particulars: NTR1-U2OS beta-arrestin-GFP spot imaging, agonist mode; at 20 µM; stronger effect = higher value.
Neurotensin receptor type 1 (Homo sapiens), sequence (P30989 whole entry, looked up): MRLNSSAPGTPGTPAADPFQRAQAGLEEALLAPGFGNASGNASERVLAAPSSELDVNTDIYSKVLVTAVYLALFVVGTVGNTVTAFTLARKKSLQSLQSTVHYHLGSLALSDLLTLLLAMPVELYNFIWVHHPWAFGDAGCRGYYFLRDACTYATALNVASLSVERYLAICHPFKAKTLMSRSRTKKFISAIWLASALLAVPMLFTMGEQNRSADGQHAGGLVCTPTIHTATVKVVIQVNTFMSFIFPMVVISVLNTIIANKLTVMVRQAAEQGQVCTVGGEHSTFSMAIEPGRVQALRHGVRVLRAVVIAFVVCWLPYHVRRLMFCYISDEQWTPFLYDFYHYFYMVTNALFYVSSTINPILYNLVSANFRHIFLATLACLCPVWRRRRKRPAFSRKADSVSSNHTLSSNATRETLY

Take `CCOC(=O)CN1CC23C=CC(O2)C(C(=O)Nc2ccc(F)cc2)C3C1=O` (stereo not given): in experiment [1], the cell count amounted to 46 cells. For the same compound, the activation in experiment [2] is -1.6% (inactive).

`COc1ccccc1NC(=O)C1CCN(C(=O)c2ccc(C(C)(C)C)cc2)CC1` showed a cell count in experiment [1] of 46 cells. Further, the activation in experiment [2] is -0.5% (inactive).

For `O=C(Nc1ccc(F)c([N+](=O)[O-])c1)C1CCCO1` (stereo not given), the cell count in experiment [1] turned out to be 58 cells. Also, in experiment [2], the activation is -0.8% (inactive).

Regarding `COc1ccc(OC)c(S(=O)(=O)n2c([N+](=O)[O-])cnc2C)c1`, the cell count in experiment [1] stood at 68 cells. For the same compound, the activation in experiment [2] is 0.5% (inactive).

On to `COc1ccc(C(C(=O)NC2CCCCC2)N(C(=O)CCl)c2ccccc2Cl)cc1` (stereo not given), for which the cell count in experiment [1] is 35 cells. The activation in experiment [2] was 7.8% (inactive).

In the case of `Nc1c(C(=O)Nc2ccc3c(c2)OCCO3)nnn1Cc1ccccc1`, the cell count in experiment [1] came to 53 cells. Moreover, in experiment [2], the activation is 0.3% (inactive).

The compound `CC1CCN(S(=O)(=O)c2ccc3c(ccn3CC(=O)O)c2)CC1` displayed a cell count in experiment [1] of 71 cells. Further, the activation in experiment [2] was 0.7% (inactive).

In the case of `CCN(C(=O)CSc1ncnc2c1cnn2-c1ccccc1)C1CCS(=O)(=O)C1` (stereo not given), the cell count in experiment [1] came out at 39 cells. Moreover, the activation in experiment [2] is -0.3% (inactive).

In the case of `CCCCCCCCCCOC(=O)Cn1c(COc2cccc(OC)c2)[n+](C)c2ccccc21`, the cell count in experiment [1] is 71 cells. For the same compound, the activation in experiment [2] is 69.3% (active).

`O=C(Cn1ncc(N2CCCC2)c(Br)c1=O)c1ccc(Cl)cc1`: the cell count in experiment [1] was 53 cells. In addition, the activation in experiment [2] was 2.8% (inactive).

In turn, `C#CCCOC(=O)N1C2=NC(C(=O)OC)=C(C(=O)OC)[C@@H]3N(C)c4ccc(OC)cc4[C@]23C[C@H]1C(=O)OC` returned a cell count in experiment [1] of 67 cells. Besides, the activation in experiment [2] is 1.9% (inactive).

Compound `Cc1nn(CC(=O)Nc2ccc(C#N)cc2)c(C)c1[N+](=O)[O-]` had a cell count in experiment [1] of 65 cells. The activation in experiment [2] is 0.3% (inactive).

Compound `O=C1N(Cc2ccc3c(c2)OCO3)c2ccccc2C1(O)c1c[nH]c2ccccc12` (stereo not given) came in with a cell count in experiment [1] of 56 cells. The activation in experiment [2] is 5.6% (inactive).

`O=C(Nc1cc(Cl)ccc1N1CCOCC1)c1ccc(N2CCCC2=O)cc1` showed a cell count in experiment [1] of 53 cells. In experiment [2], the activation was -1.6% (inactive).

In the case of `O=C(COC(=O)C1CC2C=CC1C2)Nc1ccccc1` (stereo not given), in experiment [1], the cell count turned out to be 55 cells. The activation in experiment [2] is -0.8% (inactive).

In turn, `COC(c1ccccc1)c1nnc(CCC(=O)N2CCN(CCOc3ccccc3)CC2)o1` (stereo not given) yielded a cell count in experiment [1] of 37 cells. Besides, in experiment [2], the activation was 0.7% (inactive).

In turn, `CC(C)(CNC(=O)Cc1ccc(Cl)cc1Cl)N1CCOCC1` came in with a cell count in experiment [1] of 59 cells. Also, in experiment [2], the activation is -2.3% (inactive).

`O=S(=O)(c1ccccc1)N1CN(Cc2ccc(F)cc2)c2nc3ccccc3nc21` showed a cell count in experiment [1] of 40 cells. The activation in experiment [2] was 0.8% (inactive).

Regarding `Cc1ccc(C(C)NC(=O)Cn2nc(C)c([N+](=O)[O-])c2C)cc1` (stereo not given), the cell count in experiment [1] stood at 54 cells. Besides, the activation in experiment [2] was 3.1% (inactive).

With `O=C(OCC(O)C(O)COC(=O)c1ccccc1)c1ccccc1` (stereo not given), the cell count in experiment [1] was found to be 68 cells. In addition, in experiment [2], the activation is 0% (inactive).

Regarding `O=C(CCc1ccccc1Cl)Nc1ccc(S(=O)(=O)Nc2nccs2)cc1`, in experiment [1], the cell count is 42 cells. Also, the activation in experiment [2] was 1.9% (inactive).

For the compound `COc1ccc([C@H]2CC(=O)C=C(c3ccc(C)cc3)C2)cc1`, in experiment [1], the cell count amounted to 62 cells. In experiment [2], the activation is 3.1% (inactive).

For `O=C(/C=C/c1ccc(Cl)c([N+](=O)[O-])c1)c1cccnc1`, the cell count in experiment [1] was found to be 51 cells. For the same compound, the activation in experiment [2] is 50% (active).

As to `COc1ccc(C(C[N+](=O)[O-])n2nc(C)cc2C)cc1` (stereo not given), the cell count in experiment [1] stood at 64 cells. Besides, in experiment [2], the activation is 47.9% (active).

The compound `CC1=C(C(=O)OCc2ccccc2)C(c2ccco2)n2ncnc2N1` (stereo not given) returned a cell count in experiment [1] of 52 cells. Besides, in experiment [2], the activation was -3.8% (inactive).

The compound `O=C(Nc1ccncc1)c1ccc(Cl)c([N+](=O)[O-])c1` had a cell count in experiment [1] of 85 cells. Further, in experiment [2], the activation is -0.2% (inactive).

For the compound `CC(C)CC1(C(=O)NCc2ccccn2)C=CCN1C(=O)c1ccccc1` (stereo not given), the cell count in experiment [1] was 56 cells. Also, the activation in experiment [2] was -0.1% (inactive).

In experiment [1], `O=C1C2N=NN(CC(=O)N3N=C(c4cccc5ccccc45)CC3c3ccccc3)C2C(=O)N1c1ccccc1` (stereo not given) displayed a cell count of 87 cells. Also, the activation in experiment [2] is 2.9% (inactive).

For the compound `Cc1cc(C)c(NC(=O)C[N+](C)(C)CC(O)COc2cccc3ccccc23)c(C)c1` (stereo not given), in experiment [1], the cell count is 43 cells. The activation in experiment [2] is -1.1% (inactive).

Take `O=C(CN1CCCSc2ccccc21)N1CCN(S(=O)(=O)c2ccccc2)CC1`: the cell count in experiment [1] was determined as 62 cells. Moreover, in experiment [2], the activation was 0% (inactive).

Compound `O=C1CN(C(=O)c2ccccc2F)C(c2ccc(F)cc2)c2cc(F)ccc2N1` (stereo not given) registered a cell count in experiment [1] of 89 cells. The activation in experiment [2] is 0% (inactive).

For the compound `CC1=C(C(=O)Nc2ccccc2)C(c2cccs2)C(C#N)=C(SCC#N)N1` (stereo not given), in experiment [1], the cell count stood at 63 cells. The activation in experiment [2] was 0.8% (inactive).

As for `CCCCC[C@@H]1C=C(C(=O)O)[C@H](c2ccc(C#N)cc2)N1S(=O)(=O)c1ccc(C)cc1`, the cell count in experiment [1] turned out to be 52 cells. Besides, the activation in experiment [2] was 7.1% (inactive).

Turning to `CCCC(C(=O)NC1CCCC1)N(C(=O)Cn1nnc(-c2ccc(C)o2)n1)c1cccc(O)c1` (stereo not given), the cell count in experiment [1] turned out to be 48 cells. Moreover, the activation in experiment [2] is 0.6% (inactive).

For `Cc1ccc(S(=O)(=O)NNC(=O)/C=C/c2cccc(F)c2)cc1`, in experiment [1], the cell count is 75 cells. Also, the activation in experiment [2] was 0% (inactive).

Turning to `CCOc1ccc(CN2CCN(Cc3c[nH]c4ccccc34)CC2)cc1`, the cell count in experiment [1] came to 62 cells. The activation in experiment [2] is 0.2% (inactive).

The compound `O=C(CS(=O)(=O)c1ccc(C(F)(F)F)cn1)NNC(=O)c1ccccc1` registered a cell count in experiment [1] of 55 cells. In addition, the activation in experiment [2] was -1% (inactive).

`Cc1ccc(NC(=O)[C@H](Cc2ccccc2)NC(=O)C2CCNCC2)cc1` came in with a cell count in experiment [1] of 66 cells. Moreover, the activation in experiment [2] was -0.1% (inactive).

In experiment [1], `Cc1cc(S(=O)(=O)NCc2ccccn2)c(Cl)cc1Cl` displayed a cell count of 75 cells. Further, the activation in experiment [2] is 0.3% (inactive).

The compound `CCOc1ccc(C(C)C)cc1S(=O)(=O)n1nc(C)cc1C` returned a cell count in experiment [1] of 43 cells. For the same compound, the activation in experiment [2] is 0.1% (inactive).
